D2 PAM-1 = positively modulates the human D2 dopamine receptor allosterically | 340,000 compounds, 0.34% hits | HEK293 T-REx D2, calcium flux, EC20 dopamine potentiation | P14416 | potentiation, % at 10 µM;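 active = potentiation over 3 SD above the plate norm, cut at about 30% in these data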; note: 0% is about no effect
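Potentiation of an EC20 dopamine calcium response measured kinetically over 180 s, after a preceding 180 s compound-only read flagging agonists. Cells: inducible Hek293 Trex D2 line, 4000/well, cultured overnight at 30 C before dye loading.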
D2 PAM-2 = human D2 receptor positive allosteric modulation; DiscoveRx D2 beta-arrestin cells, luminescence, 90 min; 100% = 57 uM dopamine signal; AID 624464; 360,000 compounds, 0.23% hits; potentiation, % (test concentration not listed); in the data active = potentiation above about 50%; inconclusive = mostly about 30% to 49%
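D2 cells co-treated with compound plus 50 nM dopamine (EC20) for 90 min at 37 deg C to detect potentiation. Beta-arrestin recruitment was read as enzyme-fragment luminescence after 1 h at ambient temperature. Full response was set by 57 uM dopamine.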
D2 antag = antagonizes the human D2 dopamine receptor | P14416 | HEK293 TREx D2 cells, calcium flux, dopamine EC80 | inhibition, % at 10 µM | 340,000 compounds, 2% hits | AID 485344; in the data active = inhibition above about 30%; inactive = below that, where a call was filed; note: 0% is about no effect
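Inhibition of EC80 dopamine-driven calcium flux, recorded kinetically, defines activity here; cells are a tetracycline-induced HEK293 T-REx line expressing force-coupled D2.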
D2 ag-1 = human D2 receptor agonism in beta-arrestin assay; activation, % (no concentration beside the values); P14416; 360,000 compounds, 0.084% hits; DiscoveRx PathHunter D2 beta-arrestin, luminescence, 90 min; 100% = 57 uM dopamine signal; in the data active = activation above about 40%; inconclusive = between about 15% and that limit
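DiscoveRx PathHunter D2 beta-arrestin cells (2,100/well) attached overnight, then compound-stimulated 90 min at 37 C in HBSS/10 mM HEPES/0.1% Tween-20 buffer; beta-galactosidase complementation read by luminescence after 1 h at ambient temperature. Dopamine 57 uM final (EC100) as control.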
D2 ag-2 = D2 dopamine receptor (human) agonism | activation, % at 2 µM | HEK293 T-REx D2 cells, calcium flux agonist mode | AID 485358 | 340,000 compounds, 0.53% hits;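 active = activation over 3 SD above normal in the single-dose calcium agonist read, cut at about 30% in these data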; note: 0% is about no effect
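HEK293 Trex D2 cells, tetracycline-induced, o/n 30 C 5% CO2; no-wash Ca dye, RT 30–90 min; 10-cycle baseline, 23 nl cpd added, kinetic Ca read 180 s; agonist hits = positive Ca response.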
D3 arrestin ag = activates human D3 dopamine receptor beta-arrestin recruitment. DiscoveRx D3 beta-arrestin cells, luminescence, 90 min. 2,300 compounds, 4% hits. AID 720506. shares compounds with D2 ag-2. Potency, µM (doses to about 76.9 µM), without a hit: top-dose activation, actives largely listed as activators;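 note: potency is the fitted concentration of half-maximal effect; 100% = dopamine control response; nearly all actives have a fitted effect of over 70% in size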
Target sequence (P35462 whole entry, looked up): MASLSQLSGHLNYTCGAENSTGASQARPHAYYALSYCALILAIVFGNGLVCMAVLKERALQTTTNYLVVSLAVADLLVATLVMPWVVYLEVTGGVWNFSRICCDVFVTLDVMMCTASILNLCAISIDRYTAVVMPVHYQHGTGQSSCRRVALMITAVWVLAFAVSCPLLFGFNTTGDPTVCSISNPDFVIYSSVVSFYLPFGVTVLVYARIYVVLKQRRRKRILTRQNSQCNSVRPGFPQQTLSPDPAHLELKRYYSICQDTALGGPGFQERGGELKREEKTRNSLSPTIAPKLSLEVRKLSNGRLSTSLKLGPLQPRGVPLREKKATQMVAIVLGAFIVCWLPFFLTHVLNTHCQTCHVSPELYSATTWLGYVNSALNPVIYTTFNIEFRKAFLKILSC
D2 ag-3 = activates human D2 dopamine receptor in D3 counterscreen; shares compounds with D2 ag-2; DiscoveRx PathHunter D2 beta-arrestin, luminescence, 90 min; response scale: percent relative to full dopamine signal; Potency, µM (titrated, usually from 76.9 µM), without a hit: at the top dose activation, hits mostly activators; 2,300 compounds, 5.9% hits; AID 720507; note: potency is the fitted concentration of half-maximal effect; % of control where 0% means no effect; nearly all actives have a fitted effect of over 70% in size
Numbers without * were called inactive; ? = inconclusive; nt = no result given. Rows were chosen to be rich in hits. Some 2.4% of all compounds tested hit in one or more screens of this group. Unless noted, calls come from the whole dose curve; as a rule, active = well fitted activation curve with a large enough effect; inconclusive = small, poorly fitted or top-dose-only effect; inactive = flat fitted curve, though single readings scatter.

SMILES | D2 PAM-1 | D2 PAM-2 | D2 antag | D2 ag-1 | D2 ag-2 | D3 arrestin ag | D2 ag-3
CCc1ccc(C2CC(=O)Nc3cc4c(cc32)OCO4)cc1 (stereo not given) | 3 | nt | nt | nt | 2 | nt | nt
NC[C@@H]1O[C@H](C23CC4CC(CC(C4)C2)C3)Cc2c1ccc(O)c2O | -25 | ? | 66* | 50* | 85* | 32µM* | 35µM*
CCOc1ccc(OCCCCN2CCCC2)cc1 | -9 | -21 | -3 | -4 | 0 | nt | nt
OC(c1ccccc1)C1CN(Cc2ccccc2)CCC1(O)c1ccccc1 (stereo not given) | -15 | -34 | -8 | -2 | 1 | nt | nt
O=C(Nc1ccc(F)cc1F)N1CCc2c(sc3c2CCCC3)C1c1ccc(F)cc1 (stereo not given) | -10 | nt | nt | nt | nt | nt | nt
CC(C)OC(=O)C(CC(=O)O)NCc1ccccc1 (stereo not given) | 4 | -2 | 68* | -1 | -1 | -8% | -4%
CN(C(=O)c1ccc(NC(=O)Cc2cccc(NC(=O)C3CCN(C(=O)C4CC4)CC3)c2)cc1)C1CCCC1 | 22 | -2 | -12 | 0 | 1 | -6% | -4%
Cc1ccccc1NC(=O)NCCCN1CCN(c2ccccc2)CC1 | -22 | -21 | 79* | ? | 77* | ? | ?
O=C(/C=C/c1ccccc1)NCc1ccco1 | 12 | -2 | -16 | -6 | -1 | nt | nt
COc1ccc(OCCCCn2c(CO)nc3ccccc32)cc1 | 2 | 3 | 74* | 10 | 1 | 5% | 4%
C#CCn1c(C2CC(=O)N(c3ccc(OCC)cc3)C2)nc2ccccc21 (stereo not given) | -7 | nt | nt | nt | 0 | nt | nt
CCOC(=O)c1cc(OC(=O)c2cc(Cl)ccc2OC)n(-c2ccccc2)n1 | -5 | nt | nt | nt | 0 | nt | nt
CCOC(=O)C1(CCOc2ccccc2)CCN(Cc2cccn2-c2ncccn2)CC1 | 3 | -7 | -8 | 1 | 0 | -8% | 3%
COc1cc(OC)cc(-c2nc3nc(C)c(CCC(=O)Nc4ccc(Cl)cc4)c(C)n3n2)c1 | -3 | nt | nt | nt | -1 | nt | nt
CCN(CC)CCCNC(=O)CC1Sc2ccccc2NC1=O (stereo not given) | -10 | -5 | 17 | 1 | 22 | -13% | 6%
CCOC(=O)C1=C(CSc2nc(CC)c(C)cc2C#N)OC(N)=C(C#N)C1c1ccc(OC)cc1 (stereo not given) | -1 | 2 | 13 | -2 | 3 | 10% | 2%
Cc1ccc(N(Cc2cccs2)C(=O)COc2ccccc2[N+](=O)[O-])cc1 | 6 | nt | nt | nt | nt | nt | nt
COCCn1c(SCC(=O)NCc2ccc3c(c2)OCO3)nnc1-c1c[nH]c2ccccc12 | -13 | -1 | -9 | -3 | 64* | 3% | -2%
CCN(CC)S(=O)(=O)c1cccc(S(=O)(=O)N2CCCCC2)c1 | -21 | 7 | -3 | 2 | 36* | 7% | 3%
N=C1/C(=C/c2cccn2Cc2ccc(F)cc2)C(=O)N=C2SC=CN12 | 0 | 10 | 15 | -2 | -1 | nt | nt
COc1ccccc1NC(=O)C(C)OC(=O)C(C)SCC(=O)Nc1ccc(C)cc1 (stereo not given) | -14 | -20 | 10 | -3 | -1 | -2% | -3%
C(#Cc1ccccc1)CN1CCN(c2ccccn2)CC1 | -17 | -10 | 20 | 5 | 45* | 10% | 11%
N#CC1=C(N)Oc2ccccc2C12C(=O)Nc1n[nH]c(-c3ccccc3)c12 (stereo not given) | 1 | 22 | -2 | 8 | -1 | nt | nt
COC(=O)c1ccc2c(c1)NC(=O)C(N1CCOCC1)S2 (stereo not given) | -6 | 2 | -1 | 2 | -1 | nt | nt
CC(NC(=O)CCC(=O)NC(C)c1ccccc1)c1ccccc1 (stereo not given) | -3 | -5 | -17 | -2 | 0 | nt | nt
SMILES | D2 PAM-1 | D2 PAM-2 | D2 antag | D2 ag-1 | D2 ag-2 | D3 arrestin ag | D2 ag-3
COc1ccc(-n2c(N)cc(=O)nc2SCC(=O)N2CCN(c3ccccc3)CC2)cc1 | -8 | -3 | 1 | -1 | 21 | -12% | -4%
CCCC(=O)Nc1ccccc1C(=O)OCc1cc(=O)n2nc(C(C)C)sc2n1 | 9 | nt | nt | nt | 0 | nt | nt
O=C(c1c(F)c(F)c(F)c(F)c1F)N1CCN(Cc2ccc3c(c2)OCO3)CC1 | nt | -16 | nt | -6 | nt | nt | nt
O=C(c1ccccc1Cl)n1nc(-c2ccco2)nc1NCc1cccs1 | -7 | nt | nt | nt | -1 | nt | nt
Cn1c(=O)cc(OCC(=O)NCCCN2CCN(c3ccccc3F)CC2)c2ccccc21 | -19 | ? | 78* | 45* | 86* | -6% | ?
CN(C)c1ccc(CNC(=O)c2ccc3nc(CCc4ccccc4)oc3c2)cc1 | -3 | nt | nt | nt | -2 | nt | nt
CC(=O)c1ccc(NC(=O)CSc2nnc3ccc(-c4ccc(Br)cc4)nn23)cc1 | -4 | nt | nt | nt | 1 | nt | nt
Cc1cccc2cc(CN(Cc3ccc(F)cc3)Cc3nnnn3C3CCCC3)c(=O)[nH]c12 | -2 | -16 | -2 | 0 | -1 | nt | nt
O=C(NCCCN1CCN(c2ccccc2)CC1)Nc1ccccc1C(F)(F)F | -20 | -8 | 75* | ? | 78* | ? | 21%
CCOC(=O)C1CCN(Cc2ccc(OCc3ccccc3)cc2)CC1 | -19 | 0 | 59* | 11 | 68* | 0% | ?
CCC(=NCCc1ccccc1)C1=C(O)CCC1=O | -17 | 2 | -5 | -4 | 49* | 3% | 2%
Cc1ccc(NC(=O)CSc2nnc(-c3cc4occc4n3C)n2-c2ccccc2C)c(Cl)c1 | 0 | nt | nt | nt | nt | nt | nt
Cc1ccc2c(cnn2C(=O)CCCC(=O)NCc2ccc(Cl)cc2)c1 | 4 | -8 | 9 | -6 | 0 | nt | nt
CCn1nnc2cc(C(=O)Nc3ccc(C)c(Cl)c3)ccc21 | -4 | nt | nt | nt | 0 | nt | nt
O=C(COC(=O)/C=C/c1cccs1)NC(c1ccccc1)c1ccccc1 | -5 | 15 | -2 | 0 | -2 | nt | nt
COc1ccc(NC(=O)c2ccc(CN3CCN(c4ccccc4)CC3)cc2)cc1 | -37 | 11 | 82* | ? | 86* | 18% | 14µM*
Cc1ccc2nc(CN3CCN(S(=O)(=O)c4ccc(C(C)C)cc4)CC3)oc2c1 | -2 | nt | nt | nt | -5 | nt | nt
Cc1ccc2[nH]c(=O)c(CN(C(=O)c3cccc([N+](=O)[O-])c3)C(C)C)cc2c1 | -34 | -3 | -4 | 0 | 50* | -4% | 0%
CCCCCC(=O)N(c1ccc(OCC)cc1)S(=O)(=O)c1ccc2c(c1)n(C)c(=O)n2C | 9 | nt | nt | nt | -1 | nt | nt
COc1ccc(OC)c(NC(=O)CN2c3cccc4cccc(c34)S2(=O)=O)c1 | nt | -12 | nt | 1 | nt | nt | nt
CCNC(=S)N(CCc1c(C)[nH]c2ccc(C)cc12)Cc1cc(OC)c(OC)c(OC)c1 | 7 | -9 | -14 | -5 | 1 | nt | nt
Cc1cc(=O)oc2cc(NC(=O)c3ccc(OC(F)F)cc3)ccc12 | 3 | -6 | 2 | -1 | 0 | nt | nt
COc1ccc(OCC(O)CN2CCN(c3ccccc3)CC2)cc1 (stereo not given) | -22 | -25 | -4 | ? | 89* | ? | ?
Cc1ccc(/C=N/NC(=O)c2nnn(-c3nonc3N)c2-c2cccs2)cc1 | 18 | -1 | 32* | -2 | 25 | 4% | 29%
